The text below walks through data of PubChem BioAssay (Tox21).

Where “and” joins values, the source holds several entries; their conditions need not be identical. Equal values may be shown once. Inconclusive results are not listed. A call without a number means that no potency is given here. Calls of active or inactive are those of the source. Calls follow the shape of the full dose curve.
Potency is read from the fitted curve at half-maximal effect.

The target of the assay is Acetylcholinesterase (Homo sapiens) (UniProt P22303). Put plainly: Acetylcholinesterase (AChE) small molecule antagonists: fluorescence cell-based qHTS assay (AID 1347398). Also: nearly all actives have a fitted effect of over 50% in size. The conditions noted are these: SH-SY5Y cells; Potency: AChE activity; outcome: AChE activity; series mostly up to 115 µM. In short, it runs like this: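 Cellular AChE activity read as thiocholine from acetylthiocholine hydrolysis, detected by Thiolite Green fluorescence at 490/520 nm after 40 min at room temperature. Compounds were pre-incubated 30 min at 37 C on adherent SH-SY5Y cells.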
Sequence of Acetylcholinesterase (Homo sapiens) (P22303 whole entry, looked up): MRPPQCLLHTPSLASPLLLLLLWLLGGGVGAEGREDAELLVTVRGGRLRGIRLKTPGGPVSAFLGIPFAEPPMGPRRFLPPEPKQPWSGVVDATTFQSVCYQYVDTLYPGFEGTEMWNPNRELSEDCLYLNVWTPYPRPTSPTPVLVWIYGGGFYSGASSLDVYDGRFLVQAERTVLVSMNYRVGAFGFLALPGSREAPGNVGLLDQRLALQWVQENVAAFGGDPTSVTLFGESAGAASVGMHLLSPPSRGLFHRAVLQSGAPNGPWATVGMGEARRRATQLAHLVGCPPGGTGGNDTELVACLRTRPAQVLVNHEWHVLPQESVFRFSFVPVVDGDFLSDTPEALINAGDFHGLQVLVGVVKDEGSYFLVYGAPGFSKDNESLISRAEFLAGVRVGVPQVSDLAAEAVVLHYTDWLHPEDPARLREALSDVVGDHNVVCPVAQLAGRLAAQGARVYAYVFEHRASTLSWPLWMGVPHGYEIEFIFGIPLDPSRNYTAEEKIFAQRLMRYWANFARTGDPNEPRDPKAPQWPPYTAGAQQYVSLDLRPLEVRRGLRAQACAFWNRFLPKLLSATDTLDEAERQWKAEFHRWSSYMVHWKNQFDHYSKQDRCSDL
Background: In qHTS, concentration-response curves come from the screen itself.
Consider `CCOC(=O)C1CC(=O)C(=C(O)C2CC2)C(=O)C1` (centres undefined), for which the Potency result is “inactive”.
In the case of `Nc1cccc2c(=O)[nH][nH]c(=O)c12`, the Potency result was “inactive”.
Still for that read-out and setting: the result for `OCC(F)(F)F` reads “inactive”; that for `O=S1OCCO1`, “inactive”.
As for `CCCCCCCCCCCCS(=O)(=O)Cl`, the activity change, negative = inhibition is 0.319% [at 23.8 µM] (inactive).
With `CCCCCCCCCCCC[N+](C)(C)CCCCCCCCCCCC`, the Potency is 63.3 µM (active).
The same measure, in the same setting: the result for `O=C(CO)[C@@H](O)[C@H](O)[C@@H](O)CO` reads “inactive”.
In the case of `CC(=O)Oc1ccc(C(c2ccc(OC(C)=O)cc2)c2ccccn2)cc1`, the Potency entry was “inactive”.
Regarding `CS(=O)(=O)c1ccc([C@@H](C[C@H]2CCC(=O)C2)C(=O)Nc2cnccn2)cc1Cl`, the Potency result was “inactive”.
Same read-out and setting: the result for `OCCC1CCCCN1` (centres undefined) reads “inactive”; that for `C=CCN(CC=C)CC=C`, “inactive”; that for `CCCCCCCCCCCCCC[P+](CCCC)(CCCC)CCCC`, 35.4 µM (active) and 63.3 µM (active).
Turning to `NC(N)=NN=C(/C=C/c1ccc([N+](=O)[O-])o1)/C=C/c1ccc([N+](=O)[O-])o1`, the Potency result was “inactive”.
Same read-out and setting: the result for `CCCCCCCC(=O)N(C)C` reads “inactive”.
On to `CC(C)CCCC(C)NCCC(C)C` (centres undefined), for which the Potency entry was “inactive”.
`CC[N+](CC)(CC)CCOc1ccc(/C=C/c2ccccc2)cc1`: the Potency was 34.7 µM (active).
Consider `CC(=O)OCCC(C)CC(C)(C)C` (centres undefined), for which the Potency result was “inactive”.
Consider `CCCOC(=O)c1ccc(O)cc1`, for which the Potency result was “inactive”.
Consider `Cc1cscn1`, for which the Potency entry was “inactive”.
Regarding `C[C@H]1O[C@@H](O[C@H]2CC[C@@]3(C)[C@H](CC[C@@H]4[C@@H]3C[C@@H](O)[C@]3(C)[C@@H](C5=CC(=O)OC5)CC[C@]43O)C2)C[C@H](O)[C@@H]1O[C@H]1C[C@H](O)[C@H](O[C@H]2C[C@H](O)[C@H](O[C@@H]3O[C@H](CO)[C@@H](O)[C@H](O)[C@H]3O)[C@@H](C)O2)[C@@H](C)O1`, the Potency entry is “inactive”.
On the same count and under the same terms, the result for `CCNS(=O)(=O)c1ccc(C)cc1` reads “inactive”; that for `CC(CO)CO`, “inactive”; that for `CC/C=C\CC/C=C/CO`, “inactive”.
The same measure, in the same setting: the result for `CCCCCCOC(=O)CC(CC(=O)OCCCCCC)(OC(=O)CCC)C(=O)OCCCCCC` reads “inactive”.
Still for that read-out and setting: as for `CSc1nc(NC2CC2)nc(NC(C)(C)C)n1`, the entry is “inactive”; as for `C/C=C1\C(=O)C[C@H]2[C@@H]3CCC4=CC(=O)CC[C@]4(C)[C@H]3CC[C@]12C`, “inactive”; as for `CCOc1ccc2ccccc2c1C(=O)N[C@@H]1C(=O)N2[C@@H]1SC(C)(C)[C@@H]2C(=O)O`, “inactive”.
`Cc1c(C)c([N+](=O)[O-])c(C(C)(C)C)c([N+](=O)[O-])c1C`: the Potency result is “inactive”.
On the same count and under the same terms, the result for `Cc1cc2c(cc1C(F)(F)F)N(C(=O)Nc1ccc(Oc3cccnc3C)nc1)CC2` reads “inactive”; that for `Cc1nccn1CC1CCc2c(c3ccccc3n2C)C1=O` (centres undefined), 15.5 µM (active).
Regarding `O=C(OCC(COC(=O)c1cccnc1)(COC(=O)c1cccnc1)COC(=O)c1cccnc1)c1cccnc1`, the Potency entry is “inactive”.
On the same count and under the same terms, the result for `CCCCCCCOC(=O)c1ccccc1C(=O)OCCCCCCC` reads “inactive”; that for `CCC(C)OC(C)CC` (centres undefined), “inactive”; that for `NCCCCCCNCCCCCCN`, 39.3 µM (active).
Consider `NC(=O)NS(=O)(=O)c1ccc(Cl)cc1`, for which the Potency result is “inactive”.
Still for that read-out and setting: the result for `CN(C)CCOCCN(C)CCO` reads “inactive”.
On the same count and under the same terms, as for `CCNC(=O)C1CC(C)CCC1C(C)C` (centres undefined), the entry is “inactive”.
For `C=C(C)C(=O)NCCCN(C)C`, the Potency entry is “inactive”.
For `O=c1[nH]c(=O)n([C@H]2C[C@H](O)[C@@H](CO)O2)cc1I`, the Potency entry is “inactive”.
